Source: PubChem (National Center for Advancing Translational Sciences (NCATS))
The list is not random: actives were taken first. Their share in the collection is about 12%.
HP1b binding inh: inhibitors of HP1-beta chromodomain binding to methylated histone tails. P83916. AlphaScreen HP1-beta / biotin-H3K9me3 peptide binding. Potency, µM (highest dose often 114 µM), inactives show at the top dose activity change, negative = inhibition, most hits filed as inhibitors. hit rate 0.56% among 390,000; further: nearly all actives have a fitted effect of over 70% in size
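AlphaScreen: HP1-beta (50 nM) preformed 30 min with biotin-H3(1-18)K9me3 peptide (50 nM) in PBS pH 7.4, 0.01% Tween-20. Compound added for 30 min at RT, then streptavidin donor/nickel chelate acceptor beads (10 ug/mL) for 30 min.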
BAZ2B inh: blocks human BAZ2B. Q9UIF8. AlphaScreen BAZ2B-H3K14Ac peptide displacement. hit rate 4.4% among 360,000. Potency, µM (doses to about 114 µM), for inactives: at the top dose activity change, negative = inhibition, usual class: inhibitors; further: on the % scale 0 is the no-effect control and ±100 the full control effect; nearly all actives have a fitted effect of over 60% in size
Target sequence (Q9UIF8 whole entry, looked up): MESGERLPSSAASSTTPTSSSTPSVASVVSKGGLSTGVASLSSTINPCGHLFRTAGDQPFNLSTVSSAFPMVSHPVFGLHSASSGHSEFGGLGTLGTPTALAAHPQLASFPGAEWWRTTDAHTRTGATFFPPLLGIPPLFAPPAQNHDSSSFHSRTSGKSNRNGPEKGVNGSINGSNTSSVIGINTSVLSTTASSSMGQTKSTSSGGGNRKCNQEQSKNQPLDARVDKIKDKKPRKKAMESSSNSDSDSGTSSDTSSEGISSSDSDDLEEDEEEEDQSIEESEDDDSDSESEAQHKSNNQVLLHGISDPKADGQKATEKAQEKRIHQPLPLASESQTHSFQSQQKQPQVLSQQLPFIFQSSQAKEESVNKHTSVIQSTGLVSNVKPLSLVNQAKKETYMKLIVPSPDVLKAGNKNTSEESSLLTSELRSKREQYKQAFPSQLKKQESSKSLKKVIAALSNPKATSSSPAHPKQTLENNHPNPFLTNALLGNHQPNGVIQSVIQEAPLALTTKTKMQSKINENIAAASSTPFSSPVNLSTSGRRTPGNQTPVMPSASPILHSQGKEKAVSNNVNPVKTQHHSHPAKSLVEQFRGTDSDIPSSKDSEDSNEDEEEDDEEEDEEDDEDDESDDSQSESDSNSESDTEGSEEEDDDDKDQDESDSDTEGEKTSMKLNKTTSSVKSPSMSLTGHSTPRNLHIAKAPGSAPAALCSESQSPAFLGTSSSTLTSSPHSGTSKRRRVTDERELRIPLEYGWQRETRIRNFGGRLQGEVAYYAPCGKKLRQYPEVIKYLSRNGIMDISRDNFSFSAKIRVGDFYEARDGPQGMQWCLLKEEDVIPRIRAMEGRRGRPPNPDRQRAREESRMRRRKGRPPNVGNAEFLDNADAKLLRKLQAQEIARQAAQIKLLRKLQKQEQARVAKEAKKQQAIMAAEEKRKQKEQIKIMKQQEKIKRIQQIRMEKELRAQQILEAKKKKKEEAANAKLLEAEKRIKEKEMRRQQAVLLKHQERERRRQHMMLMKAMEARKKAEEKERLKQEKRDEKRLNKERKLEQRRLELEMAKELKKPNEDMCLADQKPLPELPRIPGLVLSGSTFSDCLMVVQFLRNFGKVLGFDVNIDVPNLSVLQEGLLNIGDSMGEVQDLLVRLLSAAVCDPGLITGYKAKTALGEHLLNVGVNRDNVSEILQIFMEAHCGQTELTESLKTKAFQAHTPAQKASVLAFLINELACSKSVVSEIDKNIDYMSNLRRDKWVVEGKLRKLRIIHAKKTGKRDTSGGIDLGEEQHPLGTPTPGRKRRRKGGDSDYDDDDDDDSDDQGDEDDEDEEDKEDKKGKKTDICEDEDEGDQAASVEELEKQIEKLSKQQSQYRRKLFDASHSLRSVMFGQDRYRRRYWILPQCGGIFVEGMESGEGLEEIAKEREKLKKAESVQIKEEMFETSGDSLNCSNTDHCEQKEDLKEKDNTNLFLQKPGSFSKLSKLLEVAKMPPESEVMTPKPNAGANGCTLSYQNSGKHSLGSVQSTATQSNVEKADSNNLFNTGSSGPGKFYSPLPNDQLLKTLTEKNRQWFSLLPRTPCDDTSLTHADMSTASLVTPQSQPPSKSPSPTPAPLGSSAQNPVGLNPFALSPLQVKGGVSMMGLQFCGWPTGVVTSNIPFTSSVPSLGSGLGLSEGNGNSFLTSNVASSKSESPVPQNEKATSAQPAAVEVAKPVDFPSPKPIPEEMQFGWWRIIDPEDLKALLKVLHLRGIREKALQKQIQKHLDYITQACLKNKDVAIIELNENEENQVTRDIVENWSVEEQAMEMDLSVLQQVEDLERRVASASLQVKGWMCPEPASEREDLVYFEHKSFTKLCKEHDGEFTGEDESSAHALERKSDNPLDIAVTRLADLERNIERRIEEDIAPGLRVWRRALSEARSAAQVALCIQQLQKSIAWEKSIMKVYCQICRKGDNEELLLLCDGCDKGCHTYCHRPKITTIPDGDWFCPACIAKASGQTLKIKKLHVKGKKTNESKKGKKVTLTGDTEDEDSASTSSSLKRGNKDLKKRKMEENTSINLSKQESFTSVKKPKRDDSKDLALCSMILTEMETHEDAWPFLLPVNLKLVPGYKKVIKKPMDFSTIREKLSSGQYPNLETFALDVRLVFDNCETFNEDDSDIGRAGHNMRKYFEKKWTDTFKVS
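Multi-concentration screen (max 110 uM) measuring displacement of acetylated histone H3 peptide from BAZ2B by AlphaScreen, using 50 nM protein, 50 nM peptide and 10 ug/mL streptavidin donor plus Ni-chelate acceptor beads.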
Sfp inh: inhibitors of Bacillus subtilis Sfp phosphopantetheinyl transferase; Q9F4F7; Biochemical Sfp PPTase activity, qHTS; Potency, µM, without a hit: largest response in the series, negative = inhibition, actives largely listed as inhibitors; hit rate 3.5% among 310,000;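 further: the enzyme is Sfp with the accession as filed and its product quenches rhodamine fluorescence; 0% = enzyme reaction without inhibitor and -100% = no enzyme wells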
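Sfp 15 nM + cpd, 15 min RT; start w/ rhodamine-CoA 5 uM, BHQ-2-YbbR 12.5 uM (final); 50 mM Hepes pH 7.6, 10 mM MgCl2, 0.01% NP-40, 0.01% BSA; read 525/598 nm at 0 and 30 min.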
L3MBTL1 inh: L3MBTL1 (human) inhibition | Potency, µM (top dose mostly 57.1 µM), for the others: top-dose activity, negative = inhibition, hits mostly inhibitors | hit rate 0.66% among 230,000 | AID 485360 | AlphaScreen L3MBTL1–H3K9me1 peptide binding | Q9Y468; further: on the % scale 0 is the no-effect control and ±100 the full control effect; nearly all actives have a fitted effect of over 60% in size
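L3MBTL1 (50 nM) pre-complexed 30 min with biotinylated H3(1-15)K9me1 peptide (75 nM), then compounds added for 30 min at room temperature; AlphaScreen streptavidin donor/nickel chelate acceptor beads (10 ug/mL final) read after 30 min dark incubation.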
JMJD2A Tudor: blocks the human JMJD2A Tudor domain; AlphaScreen JMJD2A-Tudor / H3K4me3 peptide binding; hit rate 4.4% among 390,000; O75164; Potency, µM (highest dose often 114 µM), inactives show at the top dose activity change, negative = inhibition, most hits filed as inhibitors; further: on the % scale 0 is the no-effect control and ±100 the full control effect; nearly all actives have a fitted effect of over 50% in size
G9a inh: blocks human histone lysine methyltransferase G9a; Q96KQ7; G9a H3K9 monomethylation, AlphaScreen, 2 h; Potency, µM (titrated, usually from 102 µM), inactives show at the top dose activity, negative = inhibition, actives largely listed as inhibitors; hit rate 8.8% among 350,000; AID 504332; further: on the % scale 0 is the no-effect control and ±100 the full control effect; nearly all actives have a fitted effect of over 75% in size
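Quantitative HTS format: methyltransferase activity on a biotin-tagged H3K9 peptide is measured by AlphaScreen, using a rabbit anti-monomethyl-H3K9 antibody with streptavidin donor and anti-IgG acceptor beads. Final levels are 20 nM enzyme, 500 nM peptide, 20 uM SAM; 2 h RT.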
* = called active by the depositor; ? = inconclusive; nt = no result given; [ ] = another dose, or the depositor's remark. The call rests on the fitted dose curve; in most records, active means well fitted curve in the direction sought with a large enough effect; inconclusive means small, poorly fitted or top-dose-only effect, or another doubt; inactive means no such curve, though single readings can be large; an effect the other way counts as inactive or inconclusive. Potency means the concentration at half of the fitted maximal effect.

SMILES	HP1b binding inh	BAZ2B inh	Sfp inh	L3MBTL1 inh	JMJD2A Tudor	G9a inh
COc1ccc(CCNC(=O)CSc2cn(CCNC(=O)c3cccc(C(F)(F)F)c3)c3ccccc23)cc1OC	32.8%	-29.3%	nt	nt	-17.9%	-0.4%[59 µM]
CCOc1cc(-c2nc3c(c(CC)nn3-c3ccccc3)c3cc(OC)c(OC)cc23)ccc1O	24.9%	0.3%	nt	nt	3.9%	37.0%[59 µM]
COC(=O)c1c(N)n(-c2ccc(N3CCOCC3)cc2)c2nc3ccccc3nc12	nt	?	-12.1%	-9.8%	nt	10µM*
CCN=c1scc(C)n1/N=C/c1cc(Br)c(O)c(OC)c1	?	12.6µM*	-23.9%	nt	79.4µM*	10µM*
COC(=O)c1nnc(C(=O)NCc2ccccc2)c2[nH]c3ccc(OC)cc3c12	nt	nt	10.0%	nt	nt	nt
CN(C)C(CNC(=O)c1ccc(Br)cc1)c1ccco1 (stereo unspecified)	26.0%	-16.7%	10.0%	nt	-4.9%	4.0%
CC1(C)OC[C@@H]2O[C@@]3(C(=O)O)OC(C)(C)O[C@@H]3[C@@H]2O1	nt	nt	-1.3%	nt	nt	-23.9%[12.7 µM]
COc1cccc(N2CCN(S(=O)(=O)c3ccc4ccccc4c3)CC2)c1	14.1%	4.5%	nt	-2.3%	-11.0%	-32.5%
O=C1C(NS(=O)(=O)c2cccs2)=C(N2CCN(c3cccc(Cl)c3)CC2)C(=O)c2ccccc21	?	8.91µM*	-5.7%	nt	7.08µM*	?
O=c1[nH]c(=O)c2cc([N+](=O)[O-])cc([N+](=O)[O-])c2[nH]1	49.2%	6.0%	2.0%	nt	-10.1%[57.1 µM]	?
CCCN1C(=O)/C(=C2/C=Cc3ccccc3N2CC)SC1=S	3.16µM*	2.82µM*	3.9%	?	5.62µM*	3.16µM*
CC(=O)Nc1ccc(NC(=O)CSc2ccc(-c3sc(C)nc3C)nn2)cc1	28.4%	-11.0%	4.8%	nt	4.9%	11.8%
COCCNC(=O)C(=O)NNS(=O)(=O)c1ccc2ccccc2c1	-15.3%	-15.7%	-6.1%	4.4%	?	39.8µM*
NC(=O)c1ccccc1OCC(=O)N1CCc2ccccc2C1	42.8%	1.0%	13.1%	nt	-10.6%	3.8%
Cc1cc(/C=N/NC(=O)c2cccc(N(C)C)c2)c(C)n1-c1cc(C(=O)O)cc(C(=O)O)c1	31.6µM*	nt	-5.5%	nt	39.8µM*	11.2µM*
CC1=NN(c2ccccc2)C(=O)C1C(=O)C(=O)Nc1ccc(F)cc1 (stereo unspecified)	26.7%	?	-5.2%	nt	-22.1%	35.5µM*
Cn1nc(C(=O)N2CCN(c3ccccc3F)CC2)c2c1-c1ccccc1S(=O)(=O)C2	20.3%	-23.9%	9.8%	nt	-17.2%	14.8%
COc1ccc(CCn2c(=S)[nH]c3ccc(N4CCOCC4)cc3c2=O)cc1OC	-20.6%	-25.9%	-11.9%	-12.1%	-5.1%	17.8µM*
COc1ccc(OC)c(NC(=S)N2CCN(C(=O)C3CCCO3)CC2)c1 (stereo unspecified)	12.5%	-0.9%	2.9%	nt	-12.1%	-12.0%
N#Cc1cccc(NC(=O)CCc2ccc(S(=O)(=O)N3CCOCC3)cc2)c1	10.0%	nt	nt	2.5%	-17.2%	nt
COC(=O)c1ccc(CN2C(=O)c3ccccc3C2=O)o1	18.8%	11.1%	5.8%	nt	-1.4%	19.5%[59 µM]
CCOc1cc(N2CCOCC2)c(OCC)cc1NC(=O)COC(=O)c1ccccc1C	-2.1%	-8.1%	3.7%	-21.7%	-18.8%	-8.7%[59 µM]
Cc1ccc(CN2CCSc3ccc(C(=O)NCc4cccnc4)cc32)cc1	-4.7%	?	-6.4%	-1.5%	39.8µM*	?
O=C(Cc1cccs1)NNC(=S)NC(=O)c1ccco1	10.5%	14.4%	-3.1%	54.6%	-8.6%	11.2µM*
C#CCOCCOCCOCCNc1nc(N2CCN(C(=O)[C@H](CCCCN)n3cc(CCCC)nn3)CC2)nc(N2CCN(C(=O)[C@H](CCCCN)n3cc(CCCC)nn3)CC2)n1	-6.6%	?	-4.1%	1.6%	?	39.8µM*
SMILES	HP1b binding inh	BAZ2B inh	Sfp inh	L3MBTL1 inh	JMJD2A Tudor	G9a inh
COc1ccc(N2CCN(S(=O)(=O)CCNC(=O)C3CCCCC3)CC2)cc1	47.9%	-13.8%	4.4%	nt	-20.3%	-1.2%
CC(=O)OCON[N+]([O-])=NC1CCCCC1	?	nt	6.9%	nt	20µM*	nt
CC(NCc1ccc(S(N)(=O)=O)cc1)C(=O)N1CCc2ccccc21 (stereo unspecified)	27.9%	-17.9%	4.0%	nt	-14.0%	3.9%
CCOC(=O)C(=O)Nc1ccc2c(c1)OCO2	34.5%	-24.5%	8.1%	nt	-15.7%	1.3%[59 µM]
Cc1cccc(OCCCCCn2ccnc2)c1C	2.7%	?	-2.4%	-28.7%	-39.7%	-24.4%
COc1cccc(CNc2cc(C)nc3nc(-c4ccc(C)cc4)nn23)c1	15.5%[57 µM]	-2.5%	nt	nt	-19.2%	11.7%[59 µM]
C=CCn1c(O)c(N=NC(=O)OC(C)(C)C)c2ccccc21	13.5%	-4.2%	-0.6%	-5.2%	-8.1%	8.3%[59 µM]
Fc1cccc(Cl)c1-c1nnc2ccc3ccccc3n12	-16.0%	nt	-11.0%	-0.8%	-34.4%	31.6µM*
O=C(CSc1nc2ccccc2s1)NC(=O)NCc1ccco1	-1.3%	?	-28.9%	?	?	44.7µM*
Cc1ccc(C)c(N2CCN(C(=O)c3cc4ccccn4n3)CC2)c1	33.9%	-6.0%	-14.1%	-1.6%	-17.7%	50.1µM*
CC(N)(Cc1ccc(O)c(O)c1)C(=O)O (stereo unspecified)	nt	nt	nt	nt	nt	0.947µM*
CS[C@@H]1SC[C@H]2C(=O)N(C)C(C(C)C)C(=O)OC[C@@H](NC(=O)c3cnc4ccccc4n3)C(=O)N[C@@H](C)C(=O)N(C)[C@H]1C(=O)N(C)C(C(C)C)C(=O)OC[C@@H](NC(=O)c1cnc3ccccc3n1)C(=O)N[C@@H](C)C(=O)N2C (stereo partly specified)	nt	nt	7.0%	nt	nt	nt
O=C(Cc1c(F)cccc1Cl)Nc1cc(S(=O)(=O)N2CCOCC2)ccc1N1CCOCC1	32.9%	-5.9%	nt	-7.7%	-19.3%	50.1µM*
Cc1cc(C)c(NC(=O)CSc2ccnc(=O)[nH]2)c(C)c1	10.7%	0.4%	nt	nt	0.3%	-0.5%[59 µM]
Cc1ccc(Cc2nc3ccccc3[nH]2)cc1	12.9%	-4.8%	1.8%	nt	-7.1%	22.6%
CCOc1ccccc1/C=N/NC(=O)C[n+]1ccccc1	54.8%	?	nt	-0.9%	-2.0%	20.1%[2.33 µM]
Cc1ccc(S(=O)(=O)N2CCC(C(=O)NC3CC(C)(C)NC(C)(C)C3)CC2)cc1C	34.2%	-4.3%	11.6%	nt	-5.5%	45.3%
NS(=O)(=O)c1ccc(CNc2ncnc3sccc23)cc1	28.4%	3.3%	21.7%	nt	-3.1%	?
O=C(O)CC(C(=O)O)N1C(=O)/C(=C/C=C/c2ccco2)SC1=S (stereo unspecified)	3.55µM*	5.01µM*	22.4µM*	1.12µM*	3.55µM*	-186.1%[59 µM]
CCOC(=O)c1c(C)n(-c2ccc(OC)cc2)c2ccc(OC(=O)COc3ccccc3)cc12	54.7%	0.3%	nt	nt	2.3%	24.7%[59 µM]
CCCCn1c(N)c(N(CC(C)C)C(=O)CSCc2c(C)noc2C)c(=O)[nH]c1=O	16.1%	-14.5%	nt	-7.8%	-5.5%	44.7µM*
